# In PubChem BioAssay (NCATS):
# Several values for one entry are separate records, joined by “and”; a condition that tells them apart may be missing. Equal entries are not always repeated. Results filed as inconclusive are left out. Activity calls are given as the source filed them. Unless noted, calls follow the shape of the full dose curve.
# Assays:
# [1] = target: Glucocorticoid receptor (Homo sapiens) (UniProt P04150); experiment: GR-GFP Redistribution (AID 450;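 active = compounds whose dose series gives a full or clear partial fitted curve of increased nuclear translocation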; also: potency is read from the fitted curve at half-maximal effect); details: U2OS GR-GFP nuclear translocation, laser cytometry, 2 h
# [2] = target: Glucocorticoid receptor (Homo sapiens) (UniProt P04150); experiment: GR-EFC Redistribution (AID 451); details: CHO-K1 GR-EFC translocation, beta-gal luminescence, 2 h; also: potency is read from the fitted curve at half-maximal effect
# Procedure, shortened: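 Translocation of GR-ED fusion to nuclear EA restores b-gal, read by luminescence after 1 h room-temperature detection. Engineered CHO-K1 biosensor cells, 1,000/well, exposed 2 h at 37 C to titrations up to 46 uM final.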
# [3] = target: 3',5'-cyclic-AMP phosphodiesterase 4B (Homo sapiens) (UniProt Q07343); experiment: qHTS Assay for Inhibitors of PDE-IV (AID 607; active = well fitted activation curve with a large enough effect in the main read-out, with a control signal flat, not every such curve was filed as active; also: % of control where 0% means no effect); details: HEK293 ACTOne CNG channel cells, membrane potential fluorescence; series mostly up to 22.9 µM
# Procedure, shortened: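 Cell-based read-out of cAMP via a modified cyclic nucleotide-gated channel and membrane potential dye (535/590 nm) in HEK293 cells expressing PDE4 endogenously. Compounds tested up to 22.9 uM final; 100 uM RO 20-1724 reference.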
# [4] = target: Cytochrome P450 3A4 (Homo sapiens) (UniProt P08684); experiment: qHTS Assay for Activators of Cytochrome P450 3A4 (AID 885; active = well fitted curve in the direction sought with a large enough effect; an effect the other way counts as inactive or inconclusive; also: nearly all actives have a fitted effect of over 65% in size); details: recombinant CYP3A4, Luciferin-PPXE luminescence, 60 min; series mostly up to 57.1 µM
# Procedure, shortened: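 Signal was normalized against complete inhibition by 57 uM ketoconazole. The reaction used 20nM CYP3A4 with 25uM Luciferin-PPXE, 10-min compound preincubation and a 60-min NADPH-supported step at RT.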
# [5] = target: Ubiquitin carboxyl-terminal hydrolase 1 (Homo sapiens) (UniProt O94782); experiment: Inhibitors of USP1/UAF1: Pilot qHTS (AID 504865; active = well fitted curve in the direction sought with a large enough effect; an effect the other way counts as inactive or inconclusive;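 also: rhodamine fluorescence freed from ubiquitin-rhodamine substrate followed over time; top concentration of the series differs between compounds; % is scaled to controls: 0 for no effect and ±100 for the full control effect; nearly all actives have a fitted effect of over 35% in size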); details: purified USP1/UAF1, Ub-rhodamine cleavage fluorescence; series mostly up to 114 µM
# Procedure, shortened: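 1nM USP1/UAF1 + cpd, 15 min RT; start w/ Ub-Rho 150nM final; kinetic FL 480/540 nm, 6 reads q60 s. Buffer 50mM HEPES pH 7.8, 0.5mM EDTA, 1mM TCEP, 0.01% Tween-20, 0.1 mg/ml BSA.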
# [6] = Primary qHTS for small molecule stabilizers of the endoplasmic reticulum resident proteome: Secreted ER Calcium Modulated Protein (SERCaMP) assay (AID 1508630; active = well fitted curve in the direction sought with a large enough effect; an effect the other way counts as inactive or inconclusive; also: % is scaled to controls: 0 for no effect and ±100 for the full control effect); details: SH-SY5Y GLuc-SERCaMP (Gaussia luciferase released on ER calcium loss) secretion, thapsigargin, luminescence; series mostly up to 38.4 µM
# Procedure, shortened: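 GLuc-SERCaMP-expressing SH-SY5Y cells, pretreated 16 h with compound, are challenged with thapsigargin to empty ER calcium stores; after 4 h, coelenterazine is added directly to the medium and luminescence is imaged.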
# [7] = qHTS Assay for Lipid Storage Modulators (AID 1519); details: Drosophila S3 cells, BODIPY lipid droplet/cell ratio, laser cytometry, cells loaded with oleic acid
# Procedure, shortened: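 Cells seeded at 5,000 per well were treated with compounds over a concentration series and loaded with oleic acid (400 uM, as added). Lipid droplet fluorescence (488 nm excitation, 500-530 nm channel) was read by laser-scanning cytometry and normalized to 20 uM Triacsin C.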
# [8] = target: Voltage-gated inwardly rectifying potassium channel KCNH2 (Homo sapiens) (UniProt Q12809); experiment: qHTS Assay for Small Molecule Inhibitors of the Human hERG Channel Activity (AID 588834; active = well fitted curve in the direction sought with a large enough effect; an effect the other way counts as inactive or inconclusive;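 also: potency is read from the fitted curve at half-maximal effect; lower thallium flux fluorescence means stronger hERG block; nearly all actives have a fitted effect of over 50% in size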); details: U2OS BacMam hERG, FluxOR thallium flux fluorescence; series mostly up to 92.2 µM
# Procedure, shortened: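 Concentration-response qHTS measuring drop in thallium-sensitive dye signal. U2OS cells carrying BacMam hERG; compound exposure ~10 min, then stimulation buffer and 2 min read at 1 sec intervals.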
# [9] = Confirmation and Secondary Assay for Modulators of Hemoglobin Beta Chain Splicing at IVS2 654 locus (AID 910; active = well fitted curve in the direction sought with a large enough effect; an effect the other way counts as inactive or inconclusive;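 also: HeLa cells stably carrying EGFP split by mutant beta-globin IVS2-654 intron; per-well total GFP intensity by laser scanning cytometry after 2-day treatment; % of control where 0% means no effect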); details: HeLa EGFP-654 splicing reporter, GFP fluorescence, 48 h; series mostly up to 46.1 µM
# Procedure, shortened: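 Readout: per-well total peak green fluorescence (488 nm ex, 500–520 nm em) from objects 5–250 µm, reflecting correct splicing of an EGFP-654 reporter. Compounds were applied for 2 days at 37 °C to overnight-plated HeLa EGFP-654 cells; controls were DMSO and 500 nM IVS2-654 PNA.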
# [10] = Confirmation and Secondary Assay for Modulators of Hemoglobin Beta Chain Splicing at IVS2 705 locus (AID 930; active = well fitted curve in the direction sought with a large enough effect; an effect the other way counts as inactive or inconclusive;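 also: HeLa cells stably expressing the EGFP-705 splicing reporter; GFP fluorescence per well restored by corrected splicing of the IVS2-705 intron in EGFP; % of control where 0% means no effect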); details: HeLa EGFP-705 splicing reporter, GFP fluorescence, 48 h; series mostly up to 46.1 µM
# Procedure, shortened: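 Per-well GFP, captured at 1 x 8 µm resolution with 488 nm excitation, served as the read-out for HeLa EGFP-705 cells incubated 2 days with test compound versus DMSO.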
# [11] = AP1 Signaling Pathway (AID 357; active = well fitted curve in either direction with a large enough effect, not every such curve was filed as active;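 also: ME-180 reporter cells stimulated with EGF at its EC50 level; % is scaled to controls: 0 for no effect and ±100 for the full control effect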); details: ME-180 AP-1-bla reporter, EGF-induced, beta-lactamase ratio, 5 h; series mostly up to 17.2 µM
# Procedure, shortened: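 Titration-series screen for positive or negative modulators of EC50 EGF-induced signaling in ME-180 cells carrying an AP-1-driven beta-lactamase reporter. After 5 hours at 37 degrees Celsius, CCF4 460nm/530nm emission ratio gave %Activity; AC50 values derived.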
# [12] = target: Cytochrome P450 1A2 (Homo sapiens) (UniProt P05177); experiment: p450-cyp1a2 (AID 410); details: recombinant CYP1A2, luciferin-ME demethylation, luminescence; series mostly up to 25.6 µM; also: potency is read from the fitted curve at half-maximal effect
# Procedure, shortened: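 Human CYP1A2 (20nM) demethylated Luciferin-ME at its Km (100uM) in 100mM KPO4. After 10 min compound preincubation, NADPH regeneration ran the reaction 60 min at room temperature. Luciferin was read by luminescence, normalized to 57 uM furafylline.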
# [13] = NFAT Signaling Pathway (AID 444; active = well fitted curve in either direction with a large enough effect, not every such curve was filed as active;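 also: carbachol stimulus at about its EC50 of 1 µM final; % is scaled to controls: 0 for no effect and ±100 for the full control effect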); details: Jurkat NFAT-bla M1, carbachol, beta-lactamase ratio, 5 h; at 17.2 µM (top of the series)
# Procedure, shortened: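 Read-out: CCF4 FRET ratio (460 nm/530 nm) after 1 h RT dye loading, used for %activity and AC50 from titration series. Cells: Jurkat NFAT-β-lactamase/M1 line, treated with compound plus 1 uM carbachol for 5 h, 37 °C.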
# [14] = Stat Signaling Pathway (AID 446; active = well fitted curve in either direction with a large enough effect, not every such curve was filed as active;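 also: ME-180 cervical cancer cells given 40 pM IL-6 alongside compound; SIE-controlled beta-lactamase reporter measured as 460/530 nm FRET emission ratio; % is scaled to controls: 0 for no effect and ±100 for the full control effect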); details: ME-180 SIE beta-lactamase reporter, IL-6 stimulated, 5 h; series mostly up to 17.2 µM
# Procedure, shortened: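 Reporter line: ME-180 cervical carcinoma, SIE-beta-lactamase. Treatment: compound with 40 pM IL-6, 5 hrs, 37 C, in low-serum OPTI-MEM with 10 mM HEPES pH 7.3. Detection: 460/530 nm fluorescence.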
# [15] = target: Mitogen-activated protein kinase 10 (Mus musculus) (UniProt Q61831); experiment: JNK3 AlphaScreen Assay (AID 530; active = well fitted curve in either direction with a large enough effect, not every such curve was filed as active); details: JNK3 lysate, c-Jun phosphorylation; series mostly up to 57.1 µM
# Procedure, shortened: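 Room-temperature AlphaScreen kinase assay; pre-activated HepG2 lysate as JNK3 source, biotin-GST-cJun(1-79) substrate, 10 uM ATP, compound 15 min preincubation.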
# [16] = target: Cytochrome P450 2D6 (Homo sapiens) (UniProt P10635); experiment: qHTS Assay for Inhibitors and Substrates of Cytochrome P450 2D6 (AID 891; active = well fitted curve in the direction sought with a large enough effect; an effect the other way counts as inactive or inconclusive;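 also: luciferin methyl ether substrate demethylated by CYP2D6 with NADPH regeneration; % is scaled to controls: 0 for no effect and ±100 for the full control effect; nearly all actives have a fitted effect of over 60% in size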); details: recombinant CYP2D6, luciferin-ME EGE luminescence; series mostly up to 57.1 µM
# Procedure, shortened: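 Human CYP2D6 (5 nM) with 30 uM Luciferin-ME EGE (at Km) in 100 mM KPO4, compound preincubated 10 min, then NADPH regeneration system for 60 min at room temperature. Luciferin read by luminescence; normalized to 1.43 uM quinidine.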
# [17] = tested on: HIV-1 nucleocapsid protein NCp7 (binding to TG oligonucleotide); experiment: HIV Nucleocapsid (AID 346; call rule not given here;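 also: potency is read from the fitted curve at half-maximal effect; potency is for inhibitors that block NC binding and lower polarization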); details: HIV-1 NC / fluorescein-TGTGTGTG probe, fluorescence polarization
# Procedure, shortened: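 Fluorescence polarization readout: labelled TG4xF oligo (10 nM) with 100 nM nucleocapsid protein, high-salt (250mM NaCl) Hepes pH 7.5 buffer containing zinc and fresh reducing agents. Compounds added by pin tool; incubation 1 hr, room temperature.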
# [18] = target: Lysosomal acid glucosylceramidase (Homo sapiens) (UniProt P04062); experiment: Glucocerebrosidase-p2 (AID 348; in the data active = potency below about 10 µM; also: potency is read from the fitted curve at half-maximal effect); details: purified GBA, blue fluorogenic substrate, 40 min
# Procedure, shortened: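 Compounds titrated from 0.6 nM upwards against 0.2 nM enzyme in pH 5.9 citric acid/KH2PO4, taurocholate, tween-20; blue fluorogenic substrate 80 uM, 40 min room temperature, stopped and read Ex 365/Em 440 for AC50.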
# [19] = measured here: cell count channel max response
# [20] = measured here: lipid channel max response
# Chain of Glucocorticoid receptor (Homo sapiens) (P04150 whole entry, looked up, the tested form may be a part): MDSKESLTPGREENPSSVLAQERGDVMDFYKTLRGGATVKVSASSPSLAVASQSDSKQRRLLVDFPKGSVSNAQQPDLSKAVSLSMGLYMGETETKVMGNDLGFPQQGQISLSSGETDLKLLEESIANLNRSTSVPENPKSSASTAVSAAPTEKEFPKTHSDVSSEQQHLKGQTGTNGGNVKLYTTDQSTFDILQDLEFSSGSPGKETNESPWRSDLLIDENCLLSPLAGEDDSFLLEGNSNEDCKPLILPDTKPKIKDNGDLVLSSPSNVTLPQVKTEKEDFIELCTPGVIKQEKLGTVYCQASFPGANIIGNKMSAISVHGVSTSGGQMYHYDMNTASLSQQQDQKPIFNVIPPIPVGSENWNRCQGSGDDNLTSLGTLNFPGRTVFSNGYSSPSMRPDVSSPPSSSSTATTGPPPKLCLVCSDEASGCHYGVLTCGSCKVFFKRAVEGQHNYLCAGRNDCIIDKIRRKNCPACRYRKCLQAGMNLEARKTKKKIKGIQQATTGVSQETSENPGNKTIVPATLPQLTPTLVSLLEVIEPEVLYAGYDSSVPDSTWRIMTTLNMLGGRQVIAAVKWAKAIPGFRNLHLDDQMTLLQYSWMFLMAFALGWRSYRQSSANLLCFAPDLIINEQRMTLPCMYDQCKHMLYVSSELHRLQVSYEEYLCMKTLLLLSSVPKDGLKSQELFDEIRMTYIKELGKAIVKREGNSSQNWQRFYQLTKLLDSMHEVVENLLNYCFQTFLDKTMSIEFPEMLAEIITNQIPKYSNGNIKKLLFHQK
# Chain of Cytochrome P450 3A4 (Homo sapiens) (P08684 whole entry, looked up): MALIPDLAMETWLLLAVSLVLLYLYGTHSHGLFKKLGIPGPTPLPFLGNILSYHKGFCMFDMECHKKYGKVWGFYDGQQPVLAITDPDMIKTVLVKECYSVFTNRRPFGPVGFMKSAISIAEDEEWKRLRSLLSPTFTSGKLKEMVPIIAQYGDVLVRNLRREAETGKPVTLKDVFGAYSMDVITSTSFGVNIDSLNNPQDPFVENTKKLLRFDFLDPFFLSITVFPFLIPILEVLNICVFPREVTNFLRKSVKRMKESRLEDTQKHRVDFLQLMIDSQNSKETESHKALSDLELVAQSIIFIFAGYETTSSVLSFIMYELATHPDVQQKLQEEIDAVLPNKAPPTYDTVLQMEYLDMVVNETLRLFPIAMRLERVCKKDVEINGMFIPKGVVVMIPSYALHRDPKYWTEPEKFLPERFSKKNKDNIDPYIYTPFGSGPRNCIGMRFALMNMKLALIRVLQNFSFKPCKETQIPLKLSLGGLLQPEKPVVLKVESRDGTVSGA
# Chain of Ubiquitin carboxyl-terminal hydrolase 1 (Homo sapiens) (O94782 whole entry, looked up): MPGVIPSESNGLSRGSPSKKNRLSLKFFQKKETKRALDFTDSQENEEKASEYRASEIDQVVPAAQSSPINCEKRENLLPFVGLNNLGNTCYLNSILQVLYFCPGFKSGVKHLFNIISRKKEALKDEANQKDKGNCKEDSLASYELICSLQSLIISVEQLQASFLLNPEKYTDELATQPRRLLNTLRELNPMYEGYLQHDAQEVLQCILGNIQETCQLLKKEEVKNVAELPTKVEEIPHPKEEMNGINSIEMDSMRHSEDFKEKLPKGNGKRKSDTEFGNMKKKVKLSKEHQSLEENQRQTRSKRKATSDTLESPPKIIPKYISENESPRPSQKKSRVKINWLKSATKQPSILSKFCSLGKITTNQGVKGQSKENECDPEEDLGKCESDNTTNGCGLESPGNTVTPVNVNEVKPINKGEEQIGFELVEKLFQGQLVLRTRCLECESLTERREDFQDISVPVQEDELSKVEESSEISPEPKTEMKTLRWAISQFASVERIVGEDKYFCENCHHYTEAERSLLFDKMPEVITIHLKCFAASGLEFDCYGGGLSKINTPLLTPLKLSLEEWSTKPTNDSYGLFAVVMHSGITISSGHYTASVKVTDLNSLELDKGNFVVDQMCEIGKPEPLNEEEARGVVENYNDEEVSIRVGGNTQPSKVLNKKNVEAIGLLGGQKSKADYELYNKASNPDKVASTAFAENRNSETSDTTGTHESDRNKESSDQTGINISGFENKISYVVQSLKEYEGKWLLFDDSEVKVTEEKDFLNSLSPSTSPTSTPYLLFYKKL
# Chain of 3',5'-cyclic-AMP phosphodiesterase 4B (Homo sapiens) (Q07343 whole entry, looked up): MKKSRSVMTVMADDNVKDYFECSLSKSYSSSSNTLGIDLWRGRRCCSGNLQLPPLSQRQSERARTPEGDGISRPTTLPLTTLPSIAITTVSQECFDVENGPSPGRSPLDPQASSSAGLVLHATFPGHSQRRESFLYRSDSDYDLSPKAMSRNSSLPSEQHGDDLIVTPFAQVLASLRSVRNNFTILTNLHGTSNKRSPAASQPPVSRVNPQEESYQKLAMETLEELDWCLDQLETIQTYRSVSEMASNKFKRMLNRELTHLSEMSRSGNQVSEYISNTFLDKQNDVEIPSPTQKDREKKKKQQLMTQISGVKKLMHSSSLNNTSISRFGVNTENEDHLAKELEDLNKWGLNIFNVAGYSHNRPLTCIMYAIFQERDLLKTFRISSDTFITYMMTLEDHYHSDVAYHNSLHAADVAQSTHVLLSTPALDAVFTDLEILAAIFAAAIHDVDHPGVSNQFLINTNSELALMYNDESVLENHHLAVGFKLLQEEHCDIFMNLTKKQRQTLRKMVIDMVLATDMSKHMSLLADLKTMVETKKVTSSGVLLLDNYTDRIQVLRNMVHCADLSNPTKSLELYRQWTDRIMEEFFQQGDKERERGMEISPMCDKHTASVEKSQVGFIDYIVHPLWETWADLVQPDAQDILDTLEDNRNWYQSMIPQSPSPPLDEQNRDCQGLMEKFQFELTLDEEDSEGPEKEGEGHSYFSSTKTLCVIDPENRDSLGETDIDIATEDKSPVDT
# Chain of Cytochrome P450 1A2 (Homo sapiens) (P05177 whole entry, looked up): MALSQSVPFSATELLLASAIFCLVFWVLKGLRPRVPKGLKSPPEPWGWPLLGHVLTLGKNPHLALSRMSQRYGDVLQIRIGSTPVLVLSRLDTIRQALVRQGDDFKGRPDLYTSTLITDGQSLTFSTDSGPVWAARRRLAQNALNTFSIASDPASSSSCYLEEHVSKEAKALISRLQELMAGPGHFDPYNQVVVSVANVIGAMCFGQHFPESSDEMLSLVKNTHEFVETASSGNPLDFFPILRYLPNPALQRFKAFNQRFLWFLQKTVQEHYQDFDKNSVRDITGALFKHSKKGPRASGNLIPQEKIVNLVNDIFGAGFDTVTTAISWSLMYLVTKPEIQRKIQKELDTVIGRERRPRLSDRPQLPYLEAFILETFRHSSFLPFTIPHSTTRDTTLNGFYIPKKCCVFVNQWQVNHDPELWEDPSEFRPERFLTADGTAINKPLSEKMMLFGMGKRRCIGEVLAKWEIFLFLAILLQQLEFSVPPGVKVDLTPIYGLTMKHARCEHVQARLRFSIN
# Chain of Lysosomal acid glucosylceramidase (Homo sapiens) (P04062 whole entry, looked up): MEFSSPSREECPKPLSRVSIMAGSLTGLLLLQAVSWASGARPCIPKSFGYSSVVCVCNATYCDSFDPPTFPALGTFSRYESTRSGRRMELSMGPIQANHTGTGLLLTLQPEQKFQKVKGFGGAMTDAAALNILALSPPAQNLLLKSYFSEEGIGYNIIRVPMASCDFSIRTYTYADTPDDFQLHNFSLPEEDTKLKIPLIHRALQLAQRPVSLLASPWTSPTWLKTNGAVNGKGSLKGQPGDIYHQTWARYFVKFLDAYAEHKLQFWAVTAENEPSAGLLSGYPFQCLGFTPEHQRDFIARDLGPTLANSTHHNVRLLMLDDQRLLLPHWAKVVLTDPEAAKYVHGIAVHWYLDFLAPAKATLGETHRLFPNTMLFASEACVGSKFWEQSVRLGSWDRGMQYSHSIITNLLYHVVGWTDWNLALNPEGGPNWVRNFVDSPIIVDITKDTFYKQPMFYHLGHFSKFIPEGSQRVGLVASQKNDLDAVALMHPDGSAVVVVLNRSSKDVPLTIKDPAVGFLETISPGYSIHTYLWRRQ
# Chain of Voltage-gated inwardly rectifying potassium channel KCNH2 (Homo sapiens) (Q12809 whole entry, looked up): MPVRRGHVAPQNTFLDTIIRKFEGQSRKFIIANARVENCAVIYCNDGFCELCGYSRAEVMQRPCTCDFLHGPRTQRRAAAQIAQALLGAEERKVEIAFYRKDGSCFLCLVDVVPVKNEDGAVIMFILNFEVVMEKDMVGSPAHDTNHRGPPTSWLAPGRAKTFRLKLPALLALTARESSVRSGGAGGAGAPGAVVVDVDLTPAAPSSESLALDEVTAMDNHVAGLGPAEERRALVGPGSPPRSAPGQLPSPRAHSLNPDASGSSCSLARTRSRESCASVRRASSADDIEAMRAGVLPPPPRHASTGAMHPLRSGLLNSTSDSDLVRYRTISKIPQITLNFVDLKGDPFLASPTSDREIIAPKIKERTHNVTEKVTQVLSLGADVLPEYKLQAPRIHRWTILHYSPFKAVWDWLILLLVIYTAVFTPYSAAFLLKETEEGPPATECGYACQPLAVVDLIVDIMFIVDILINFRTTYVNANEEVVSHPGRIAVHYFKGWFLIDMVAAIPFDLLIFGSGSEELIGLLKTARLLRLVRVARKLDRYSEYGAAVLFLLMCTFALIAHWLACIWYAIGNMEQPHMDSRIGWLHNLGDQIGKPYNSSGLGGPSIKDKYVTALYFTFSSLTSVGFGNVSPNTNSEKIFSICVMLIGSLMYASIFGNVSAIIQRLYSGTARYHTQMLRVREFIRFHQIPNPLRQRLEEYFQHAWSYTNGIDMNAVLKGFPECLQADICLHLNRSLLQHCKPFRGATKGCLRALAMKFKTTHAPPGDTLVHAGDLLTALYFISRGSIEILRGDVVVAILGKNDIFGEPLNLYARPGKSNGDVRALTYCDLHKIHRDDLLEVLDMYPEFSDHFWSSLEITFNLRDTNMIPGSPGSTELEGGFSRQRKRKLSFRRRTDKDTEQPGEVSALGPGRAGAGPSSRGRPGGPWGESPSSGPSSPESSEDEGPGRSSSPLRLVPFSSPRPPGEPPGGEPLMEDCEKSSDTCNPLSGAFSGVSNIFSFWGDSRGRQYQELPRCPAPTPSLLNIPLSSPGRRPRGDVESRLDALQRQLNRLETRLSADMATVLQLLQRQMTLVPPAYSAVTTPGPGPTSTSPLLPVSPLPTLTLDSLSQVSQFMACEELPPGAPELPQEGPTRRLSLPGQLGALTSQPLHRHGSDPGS
smiles,measurement,setting,value
O=C(O)C1=CCCN(CCOC(c2ccc(C(F)(F)F)cc2)c2ccc(C(F)(F)F)cc2)C1,Potency,[1],> 46 µM (inactive)
same,Potency,[2],> 46 µM (inactive)
same,Potency,[3],inactive
same,Potency,[4],inactive
same,Potency,[5],inactive
same,outcome,[6],inactive
CC(CCC(=O)O)C1CCC2C3C(=O)CC4CC(=O)CC[C@@]4(C)C3CC(=O)[C@]12C (some centres not stated),"activity change, negative = inhibition",[7]; at 57.5 µM (top of the series),1.06% (inactive)
same,max response,[7]; [19],16%
same,max response,[7]; [20],21.9%
CN1C[C@H](C(=O)N[C@@]2(C)O[C@@]3(O)C4CCCN4C(=O)C(Cc4ccccc4)N3C2=O)C[C@H]2c3cccc4[nH]cc(c34)C[C@H]21 (some centres not stated),"activity change, negative = inhibition",[7]; at 57.5 µM (top of the series),12.3% (inactive)
same,max response,[7]; [19],8.55%
same,max response,[7]; [20],25.1%
C[C@]12CC[C@H](O)CC1=CCC1C2CC[C@]2(C)C(=O)CC[C@@H]12 (some centres not stated),"activity change, negative = inhibition",[7]; at 57.5 µM (top of the series),0.778% (inactive)
same,max response,[7]; [19],-17.2%
same,max response,[7]; [20],-14.9%
same,Potency,[5],inactive
CCCN1CCc2cc(O)cc3c2C1Cc1ccc(O)c(O)c1-3 (configuration not stated),Potency,[8],7.08 µM (active)
same,outcome,[6],inactive
CNCC[C@@H](Oc1ccc(C(F)(F)F)cc1)c1ccccc1,"activity change, negative = inhibition",[7]; at 57.5 µM (top of the series),1.23% (inactive)
same,max response,[7]; [19],-30.3%
same,max response,[7]; [20],-28.9%
O=C1C=CC(=O)c2c(O)cccc21,Potency,[4],inactive
same,Potency,[9],inactive
same,Potency,[10],inactive
same,"activity change, negative = inhibition",[7]; at 57.5 µM (top of the series),10.3% (inactive)
same,max response,[7]; [19],-12.3%
same,max response,[7]; [20],-1.73%
C[C@H](CCC(=O)O)[C@H]1CC[C@@H]2[C@H]3CC[C@H]4C[C@@H](O)CC[C@@]4(C)[C@H]3CC[C@]21C,"activity change, negative = inhibition",[7]; at 25.7 µM (top of the series),2.39% (inactive)
same,max response,[7]; [19],-11.2%
same,max response,[7]; [20],-8.48%
C[C@@H](C(=O)O)c1ccc(-c2ccccc2)c(F)c1,"activity change, negative = inhibition",[7]; at 25.7 µM (top of the series),2.45% (inactive)
same,max response,[7]; [19],2.3%
same,max response,[7]; [20],1.21%
CCC1CN2CCc3cc(OC)c(OC)cc3C2CC1CC1NCCc2cc(OC)c(OC)cc21 (configuration not stated),"activity change, negative = inhibition",[7]; at 57.5 µM (top of the series),7.1% (inactive)
same,max response,[7]; [19],-0.174%
same,max response,[7]; [20],8%
O=C(NC[C@@H]1CCCCN1)c1cc(OCC(F)(F)F)ccc1OCC(F)(F)F,"activity change, negative = inhibition",[7]; at 25.7 µM (top of the series),-0.787% (inactive)
same,max response,[7]; [19],-18.7%
same,max response,[7]; [20],-19.7%
COc1ccc2c(c1O)-c1c(OC)c(OC)cc3c1[C@H](C2)N(C)CC3,outcome,[11],inactive
same,Potency,[12],10 µM (active)
same,"activity change, negative = inhibition",[13],-3.12% (inactive)
same,outcome,[14],inactive
same,Potency,[1],> 20.6 µM (inactive) and > 46 µM (inactive)
same,Potency,[2],> 20.6 µM (inactive) and > 46 µM (inactive)
same,outcome,[15],inactive
same,Potency,[4],inactive
same,Potency,[16],inactive
same,"activity change, negative = inhibition",[7]; at 25.7 µM (top of the series),2.04% (inactive)
same,max response,[7]; [19],5.35%
same,max response,[7]; [20],2.2%
same,Potency,[5],inactive
CN1CCCC2(CCN(C(=O)c3ccco3)CC2)C1,Potency,[17],> 20 µM (inactive)
same,Potency,[18],> 11.4 µM (inactive)
same,outcome,[11],inactive
same,outcome,[14],inactive
same,Potency,[2],> 46 µM (inactive)
same,outcome,[15],inactive
same,Potency,[3],inactive
same,"activity change, negative = inhibition",[7]; at 57.5 µM (top of the series),-2.44% (inactive)
same,max response,[7]; [19],-24.9%
same,max response,[7]; [20],-25.6%
